High-throughput results (PubChem)
In the library only some 5.3% were active in any assay of this set; here they are far more common.
FBPA coupling cs: inhibits coupling enzyme system, counter-screen for aldolase hits | coupling enzyme system counterscreen, AmpLite Red fluorescence | activity change, negative = inhibition, % at 58.2 µM, hits read low | 290,000 tested, 0.67% active; in the data active = activity change below about -30%
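First, compound is pin-transferred into glyceraldehyde-3-phosphate coupling-enzyme reagent at 57.5 uM final and held 10 min at RT. Next, substrate, coupling system and AmpLite Red are added. After 20 min RT, fluorescence (525/598 nm) is read.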
KDM4E inh: JMJD2E (human) inhibition; B2RXH2; JMJD2E catalytic domain, FDH-coupled NADH fluorescence (FDH is formaldehyde dehydrogenase); Potency, µM (doses to about 57.1 µM), for inactives: at the highest dose activity change, negative = inhibition, usual class: inhibitors; 230,000 tested, 1.6% active; active = well fitted inhibition curve with a large enough effect, not every such curve was filed as active; inconclusive = small, poorly fitted or top-dose-only effect, or another doubt; inactive = no such curve, though single readings can be large or run the other way;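 also: potency is read from the fitted curve at half-maximal effect; 0% = wells with enzyme and -100% = buffer wells without enzyme; nearly all actives have a fitted effect of over 50% in size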
Target sequence (B2RXH2 1-337 limits assumed): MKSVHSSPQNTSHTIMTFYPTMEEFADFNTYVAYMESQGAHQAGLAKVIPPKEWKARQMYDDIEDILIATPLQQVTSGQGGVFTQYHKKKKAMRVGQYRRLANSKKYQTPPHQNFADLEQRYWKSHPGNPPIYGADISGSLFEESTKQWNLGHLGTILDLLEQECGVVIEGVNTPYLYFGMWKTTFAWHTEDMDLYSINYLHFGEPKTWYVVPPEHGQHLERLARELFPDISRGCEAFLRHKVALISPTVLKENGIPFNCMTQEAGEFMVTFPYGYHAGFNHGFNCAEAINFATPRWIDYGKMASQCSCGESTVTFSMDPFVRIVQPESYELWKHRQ
Tau fibril FP: inhibitors of human tau fibril formation | 280,000 tested, 0.39% active | Potency, µM (top dose mostly 57.7 µM), for inactives: at the highest dose activity, negative = inhibition, actives largely listed as inhibitors | K18 P301L tau heparin fibrillization, Alexa594 FP, 6 h; also: potency is read from the fitted curve at half-maximal effect; nearly all actives have a fitted effect of over 55% in size
Target sequence (P10636 561-689 P618L limits assumed): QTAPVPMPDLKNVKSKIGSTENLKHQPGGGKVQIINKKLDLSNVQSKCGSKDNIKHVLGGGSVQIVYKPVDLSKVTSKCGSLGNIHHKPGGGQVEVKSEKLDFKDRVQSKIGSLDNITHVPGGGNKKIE
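K18 P301L tau (15 uM unlabeled/0.24 uM Alexa 594-labeled, final) + compound + heparin 20 uM final; 100 mM NaOAc pH 7; 6 hr 37 C; ThT 30 uM final added, 1 hr RT; FP ex 555/em 632 nm.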
Tau fluor cs: counter-screen for tau fibril formation inhibitors. tau K18 P301L Alexa594 fluorescence, heparin fibrillization. Potency, µM (highest dose often 57.7 µM), for inactives: at the top dose activity change, negative = decrease. 280,000 tested, 0.93% active. AID 1463; also: potency is read from the fitted curve at half-maximal effect; nearly all actives have a fitted effect of over 55% in size
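Human K18 P301L tau (15 uM unlabeled plus 0.24 uM Alexa 594-labeled, final) in 100 mM sodium acetate pH 7 was mixed with compound and 20 uM heparin and incubated 6 hr at 37 C.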
Sfp PPTase inh: blocks B. subtilis Sfp PPTase activity; Biochemical Sfp PPTase activity, qHTS; 310,000 tested, 3.5% active; Potency, µM, without a hit: largest response in the series, negative = inhibition, hits mostly inhibitors; Q9F4F7; AID 1490;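 also: the enzyme is Sfp with the accession as filed and its product quenches rhodamine fluorescence; potency is read from the fitted curve at half-maximal effect; 0% = enzyme reaction without inhibitor and -100% = no enzyme wells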
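After 15 min at room temperature with compound, 15 nM Sfp received 5 uM rhodamine-CoA plus 12.5 uM BHQ-2-ybbR (50 mM Hepes pH 7.6, 10 mM MgCl2). Rate came from the fluorescence difference over 30 min, ex 525/em 598 nm.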
Tau fibril ThT: inhibitors of human tau fibril formation, thioflavin T binding; 270,000 tested, 2.1% active; P10636; Potency, µM (highest dose often 57.4 µM), for the others: at the highest dose activity, negative = inhibition, most hits filed as inhibitors; AID 1460; recombinant tau K18 P301L (four-repeat tau fragment), heparin-induced fibrillization, ThT fluorescence; also: potency is read from the fitted curve at half-maximal effect; nearly all actives have a fitted effect of over 55% in size
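In this qHTS, human K18 P301L tau is incubated with compound and heparin for 6 hr at 37 C, and Thioflavin T fluorescence then reports fibril load.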
Sfp inh conf: confirmation of Bacillus subtilis Sfp PPTase inhibitors. 380 tested, 79% active. Potency, µM (top dose mostly 114 µM), for the others: top-dose activity change, negative = inhibition, most hits filed as inhibitors. shares compounds with Sfp PPTase inh. Sfp PPTase enzymatic assay, qHTS titration;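 also: potency is read from the fitted curve at half-maximal effect; plate controls were uninhibited Sfp reaction for no effect and no enzyme control for full effect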
Target sequence (Q9F4F7 whole entry, looked up): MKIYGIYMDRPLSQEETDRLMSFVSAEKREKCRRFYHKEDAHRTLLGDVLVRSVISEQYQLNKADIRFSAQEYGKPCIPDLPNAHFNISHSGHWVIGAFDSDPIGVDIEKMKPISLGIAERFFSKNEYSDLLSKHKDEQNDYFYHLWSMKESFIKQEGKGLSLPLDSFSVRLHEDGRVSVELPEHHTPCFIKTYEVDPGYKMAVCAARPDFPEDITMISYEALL
Sfp PPTase gel: Blocks Sfp PPTase activity, gel read-out. shares compounds with Sfp PPTase inh. purified Sfp, gel-based phosphopantetheinylation read-out. Potency, µM, most hits filed as inhibitors. 210 tested, 20% active. AID 2707;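 active = potency below 100 µM; inconclusive = dose-dependent response but potency above 100 µM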;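 also: band intensities scaled against SCH202676 control wells before curve fitting; potency is an IC50 for inhibitors of Sfp transfer activity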
* = called active by the depositor; i = inactive; ? = inconclusive; . = no result shown; ! = not confirmed by another sample; [ ] = remark or other dose. Unless noted, calls follow the shape of the dose curve; as a rule, active = well fitted curve in the direction sought with a large enough effect; inconclusive = small, poorly fitted or top-dose-only effect, or another doubt; inactive = no such curve, though single readings can be large; an effect the other way counts as inactive or inconclusive. Unless noted, % is scaled to controls: 0 for no effect and ±100 for the full control effect.

SMILES	FBPA coupling cs	KDM4E inh	Tau fibril FP	Tau fluor cs	Sfp PPTase inh	Tau fibril ThT	Sfp inh conf	others
COC(=O)c1ccc(N2CCC(C)CC2)c(N)c1	4	?	6%	?	32µM*	?	19µM*
c1ccc(-c2nnc(CN3CCCc4ccccc43)o2)cc1	-21	?	-1%	-8%	14µM*	-13%	47µM*	Sfp PPTase gel=?
O=C(O)c1ccnc(SCC(=O)c2ccccc2)c1	14	-2%	0%	16%	3.5µM*	4%	53µM*
NC(=O)C1CC2(NC(=O)NC2=O)c2cc(F)ccc2O1 (stereo unspecified)	.	.	.	.	8%	.	.
COc1ccc2[nH]c(=O)c(CN(C(=O)c3ccco3)C3CCCCC3)cc2c1	11	?	0%	-1%	7.9µM*	-3%	37µM*	Sfp PPTase gel=i
Cc1cc(C)cc(NC(=O)CSc2oc(-c3cccs3)nc2S(=O)(=O)c2ccccc2)c1	.	.	?	?	.	-6%	.
COc1cccc(CNc2ccc(N3CCC(C)CC3)cc2)c1OC	-11	13µM*	?	?	10µM*	18µM*	?	Sfp PPTase gel=i
COc1ccc(-c2nc3c(c4c2C[C@H](c2ccccc2)OC4)CN(C(=O)c2cc(I)ccc2F)CC3)c(C)c1	1	9%[11.4 µM]	-1%[11.6 µM]	6%[11.6 µM]	3%	1%[11.5 µM]	.
Cc1c(Cl)cccc1NC(CC(=O)c1ccccc1)C(=O)O (stereo unspecified)	1	-7%	?	-7%	7.9µM*	?	11µM*	Sfp PPTase gel=i
COc1ccc(-n2c(C)cc(/C=C3/SC(=S)N(C)C3=O)c2C)cc1	5	0%	-7%	-24%	1%	?	.
CC/C(O)=C(/C#N)c1nnc2n1CCCCC2	5	-19%	7%	-3%	14µM*	-7%	3%	Sfp PPTase gel=i
CCCCN1C(=O)c2ccc(C(=O)NCCN3C(=O)S/C(=C\c4cccnc4)C3=O)cc2C1=O	9	3%	-3%	-10%	-3%	?	.
Nn1c(=O)c2ccccc2n2c(SCc3ccc(C(F)(F)F)cc3)nnc12	0	-1%	5%	1%	45µM*	-14%	?	Sfp PPTase gel=i
CCOC(=O)c1cc(=O)n2nc(-c3ccccc3F)nc2s1	1	-2%	-4%	-17%	14µM*	-8%	59µM*
COc1ccc(CNC(=O)C(=O)NCC(c2ccco2)S(=O)(=O)c2ccc(Cl)cc2)cc1 (stereo unspecified)	.	.	?	0%	.	-2%	.
Cc1cnc(=O)[nH]c1SCC(=O)c1ccc(F)cc1	0	.	.	.	14µM*	.	8.3µM*
FC(F)(F)c1ccc(-c2noc(-c3ccccc3)c2I)cc1	-2	.	-5%[81.3 µM]	1%[81.3 µM]	-3%	-8%[81.4 µM]	.
Cc1nc2sc3c(c2c(=O)[nH]1)CCCC3	1	1%	2%	-1%	22%	4%	.
CC[C@@H]1/C=C(\C)C[C@H](C)C[C@H](OC)[C@H]2O[C@@](O)(C(=O)C(=O)N3CCCC[C@H]3C(=O)O[C@H](/C(C)=C/[C@@H]3CC[C@H](Cl)[C@H](OC)C3)[C@H](C)[C@@H](O)CC1=O)[C@H](C)C[C@@H]2OC	.	.	.	.	12%	.	.
CC(=O)c1ccc(OC(=O)CCc2nc3ccccc3s2)cc1	-2	-10%	?	-16%	16µM*	16µM*	33µM*	Sfp PPTase gel=?
Cc1cccc(N2CCN(C(=O)c3cc4c(=O)n(C)c5ccccc5c4s3)CC2)c1C	.	.	-2%	-7%	.	?	.
CC1=C(C(=O)O)N2C(=O)[C@@H](NC(=O)[C@@H](N)c3ccc(O)cc3)[C@@H]2SC1	0	-2%[25.5 µM]	.	.	32µM*	.	-2%[53.7 µM]	Sfp PPTase gel=?
CCC(CO)[n+]1c(C)cc(/C=C2\Sc3ccccc3N2Cc2ccccc2)cc1C (stereo unspecified)	-12	-11%	-5%	-14%	35µM*	?	53µM*	Sfp PPTase gel=?
COc1ccccc1CCNC(=O)Cc1c(C)c2cc3c(C(C)(C)C)coc3c(C)c2oc1=O	.	.	-11%	3%	.	-2%	.
COc1ccc(C(=O)C2CCCN(C(=O)CCc3scnc3C)C2)c(C)c1 (stereo unspecified)	-29	?	-49%	-30%	13µM*	28µM*	6%
SMILES	FBPA coupling cs	KDM4E inh	Tau fibril FP	Tau fluor cs	Sfp PPTase inh	Tau fibril ThT	Sfp inh conf	others
Cc1ccc(NC(=O)Nc2ccc3snnc3c2)cc1C	.	.	?	?	.	3%	.
CCN1CCN(CCCNC(=O)Cn2nc(C)n3c(cc4c(OC)cccc43)c2=O)CC1	.	.	-10%	-7%	.	0%	.
CC(=O)CCc1oc2ccc(NC(C)=O)cc2c1-c1ccc(C)o1	-2	?	3%	-14%	13µM*	?	15µM*	Sfp PPTase gel=i
CC[C@H](C)[C@@H]1NC(=O)c2cc([N+](=O)[O-])cc(I)c2NCC[C@@H](C(N)=O)NC(=O)[C@H](CCCN=C(N)N)NC1=O	1	-1%	-7%	-9%	5%	-11%	.
c1ccc(-c2ccc(-c3nc(-c4ccccn4)no3)cc2)cc1	-6	?	7%	-10%	40µM*	?	53µM*	Sfp PPTase gel=i
Fc1cccc(NCc2ccccc2-c2nnc(-c3ccccc3Cl)o2)c1	.	.	-15%	-17%	.	-1%	.
O=C(O)c1ccc(C(=O)C(=O)c2ccccc2)cc1	17	7%	3%	9%	22%	-3%	.
O=C(CSc1nc2cc([N+](=O)[O-])ccc2n1-c1ccccc1)NCc1ccc2c(c1)OCO2	5	5%	2%	-3%	1µM*	0%	15µM*
CCOC(=O)c1nn(-c2ccccc2C)c(=O)c2c(N)scc12	-55*	?	18µM*	-26%	3.2µM*	16µM*	15µM*
CCOC(=O)CC1=C(C(=O)OCC)C(c2cccs2)C(C#N)=C(N)O1 (stereo unspecified)	0	?	0%	-6%	-7%	-6%	.
Nn1c(=O)c2ccccc2n2c(SCc3ccccc3)nnc12	3	-1%	2%	4%	12%	-4%	.
COc1ccc(Cl)cc1NC(=O)c1ccc2c(c1)CCCN2S(C)(=O)=O	.	.	-16%	?	.	-5%	.
O=C(NCC1CCCCC1)c1nnc(C(=O)NCC2CCCCC2)c2c1[nH]c1ccccc12	2	-4%	-5%	-8%	-28%	-1%	.
Cc1ccc(NCc2ccc(O)c3ncccc23)cc1	-9	-2%	-3%	-8%[2.34 µM]	3.5µM*	-2%	?
NC(=O)c1sc2nc(-c3ccco3)ccc2c1N	-1	?	0%	?	5µM*	6.3µM*	6.6µM*	Sfp PPTase gel=i
CC1=C(C)C(=O)N(c2ccccn2)C1=O	1	-1%	-1%	5%	18%	-2%	.
Cn1c2ccc(F)cc2c2nnc(SCCN3CCOCC3)nc21	3	.	.	.	?	.	.
